PubChem BioAssay AID624141 (Broad Institute, 2012)
Hit rate of the full screen: of about 17,000 compounds, about 260 (1.5%) were called active. This is one part of a sample in which actives are shown more often than they occur.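 The calls were made as follows: active = spot fluorescence over background with P-value below 7% in all four replicate spots, showing protein binding; inactive = the rest.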

molecular target: Myc proto-oncogene protein (Homo sapiens) (UniProt P01106); test: small molecules binding His-tagged c-Myc – biochemical, small molecule microarray, anti-His fluorescence, primary screen (AID 624141)
Sequence (P01106 whole entry, looked up): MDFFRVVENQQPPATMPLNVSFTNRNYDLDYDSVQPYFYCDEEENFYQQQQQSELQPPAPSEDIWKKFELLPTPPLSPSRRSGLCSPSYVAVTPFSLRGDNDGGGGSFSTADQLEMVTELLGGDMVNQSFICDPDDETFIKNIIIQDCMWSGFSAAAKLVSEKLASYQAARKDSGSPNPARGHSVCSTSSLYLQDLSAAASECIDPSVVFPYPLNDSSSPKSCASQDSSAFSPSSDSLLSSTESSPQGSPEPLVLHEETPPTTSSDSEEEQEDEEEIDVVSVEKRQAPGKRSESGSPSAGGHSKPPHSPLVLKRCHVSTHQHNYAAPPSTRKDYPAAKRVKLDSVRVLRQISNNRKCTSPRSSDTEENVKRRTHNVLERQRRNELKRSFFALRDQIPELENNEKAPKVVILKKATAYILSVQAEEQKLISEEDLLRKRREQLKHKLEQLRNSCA

Row | Structure (SMILES) | outcome
1 | COc1ccc2[nH]cc(CCNCc3ccc(Br)cc3)c2c1 | inactive
2 | CN[C@@H]1C[C@H]2O[C@@](C)([C@@H]1OC)n1c3ccccc3c3c4c(c5c6ccccc6n2c5c31)C(=O)NC4 | inactive
3 | C[C@H](CO)N1C[C@H](C)[C@H](CN(C)C(=O)Oc2ccc3ccccc3c2)OCc2cnnn2CCCC1=O | inactive
4 | c1cncc(CNCCc2c[nH]c3ccccc23)c1 | active
5 | c1ccc(CCCCN2CCC(c3ccccc3)CC2)cc1 | inactive
